Test results: PubChem BioAssay AID1159580 (chemical genetic matrix, 2015)
Hit rate of the full screen: of about 5,500 compounds, about 2,000 (36%) were called active. About 18% were inconclusive and are not listed. This is one part of the list. A number with no mark means an inactive call. Rule as the data show it: active = normalized growth mostly below about 0.91 (no sharp cut-off); inconclusive = no clear call, values can overlap the other calls; inactive = mostly above about 0.92.

Test: chemical genetic growth profiling, strain panel (AID 1159580);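 also: tested at 20 µM; growth read once vehicle control cultures reached saturation at 30 °C; 1 = growth at the plate median or of vehicle wells; lower values mean less growth of the strain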
Conditions: growth OD

## CCCCCCc1ccc(O)cc1O
S. cerevisiae deletion strains, locus YJL187C, strain SWE1, active compounds read low
  normalized growth: 0.952
S. cerevisiae deletion strains, locus YJR043C, strain POL32, active compounds read low
  normalized growth: 0.876
S. cerevisiae deletion strains, locus YJR066W, strain TOR1, active compounds read low
  normalized growth: 0.813 (active)
S. cerevisiae deletion strains, locus YKL009W, strain mrt4, active compounds read low
  normalized growth: 0.868 (active)
S. cerevisiae deletion strains, locus YKL068W, active compounds read low
  normalized growth: 0.967
S. cerevisiae deletion strains, locus YKL085W, strain MDH1 (second series), active compounds read low
  normalized growth: 0.954
S. cerevisiae deletion strains, locus YKL085W, strain MDH1, active compounds read low
  normalized growth: 0.954
S. cerevisiae deletion strains, locus YKL160W, strain elf1, active compounds read low
  normalized growth: 0.901 (active)
S. cerevisiae deletion strains, locus YKL190W, strain CNB1, active compounds read low
  normalized growth: 0.944
S. cerevisiae deletion strains, locus YKR001C, strain vps1, active compounds read low
  normalized growth: 0.325 (active)
S. cerevisiae deletion strains, locus YKR026C, strain gcn3, active compounds read low
  normalized growth: 0.972
S. cerevisiae deletion strains, locus YKR091W, strain srl3, active compounds read low
  normalized growth: 0.973
S. cerevisiae deletion strains, locus YLL001W, strain dnm1, active compounds read low
  normalized growth: 0.935
S. cerevisiae deletion strains, locus YLL026W, active compounds read low
  normalized growth: 0.915 (active)
S. cerevisiae deletion strains, locus YLL041C, strain sdh2, active compounds read low
  normalized growth: 0.973
S. cerevisiae deletion strains, locus YLR027C, strain aat2, active compounds read low
  normalized growth: 0.855 (active)
S. cerevisiae deletion strains, locus YLR039C, strain RIC1, active compounds read low
  normalized growth: 0.291 (active)
S. cerevisiae deletion strains, locus YLR058C, strain SHM2, active compounds read low
  normalized growth: 0.915
S. cerevisiae deletion strains, locus YLR102C, strain apc9, active compounds read low
  normalized growth: 0.955
S. cerevisiae deletion strains, locus YLR113W, strain HOG1, active compounds read low
  normalized growth: 0.744 (active)
S. cerevisiae deletion strains, locus YLR221C, strain rsa3, active compounds read low
  normalized growth: 0.824 (active)
S. cerevisiae deletion strains, locus YLR258W, strain gsy2, active compounds read low
  normalized growth: 0.891 (active)
S. cerevisiae deletion strains, locus YLR262C, strain YPT6 (second series), active compounds read low
  normalized growth: 0.582 (active)
S. cerevisiae deletion strains, locus YLR262C, strain YPT6, active compounds read low
  normalized growth: 0.449 (active)
S. cerevisiae deletion strains, locus YLR268W, strain sec22, active compounds read low
  normalized growth: 0.913
S. cerevisiae deletion strains, locus YLR320W, strain mms22, active compounds read low
  normalized growth: 0.74 (active)
S. cerevisiae deletion strains, locus YLR330W, strain CHS5, active compounds read low
  normalized growth: 0.872 (active)
S. cerevisiae deletion strains, locus YLR342W, strain FKS1 (second series), active compounds read low
  normalized growth: 0.87
S. cerevisiae deletion strains, locus YLR342W, strain FKS1, active compounds read low
  normalized growth: 0.973
S. cerevisiae deletion strains, locus YLR357W, strain rsc2, active compounds read low
  normalized growth: 1.07
S. cerevisiae deletion strains, locus YLR370C, strain arc18, active compounds read low
  normalized growth: 0.925
S. cerevisiae deletion strains, locus YLR371W, strain rom2, active compounds read low
  normalized growth: 0.622 (active)
S. cerevisiae deletion strains, locus YLR384C, strain iki3, active compounds read low
  normalized growth: 0.997
S. cerevisiae deletion strains, locus YLR418C, strain cdc73, active compounds read low
  normalized growth: 0.767 (active)
S. cerevisiae deletion strains, locus YML016C, strain PPZ1, active compounds read low
  normalized growth: 0.947
S. cerevisiae deletion strains, locus YML032C, strain rad52, active compounds read low
  normalized growth: 0.784 (active)
S. cerevisiae deletion strains, locus YML120C, strain ndi1, active compounds read low
  normalized growth: 0.836 (active)
S. cerevisiae deletion strains, locus YML124C, strain tub3, active compounds read low
  normalized growth: 0.934
S. cerevisiae deletion strains, locus YMR058W, strain fet3, active compounds read low
  normalized growth: 0.881 (active)
S. cerevisiae deletion strains, locus YMR078C, strain ctf18, active compounds read low
  normalized growth: 0.912 (active)
S. cerevisiae deletion strains, locus YMR125W, strain sto1, active compounds read low
  normalized growth: 1.04
S. cerevisiae deletion strains, locus YMR129W, active compounds read low
  normalized growth: 0.976
S. cerevisiae deletion strains, locus YMR205C, strain PFK2, active compounds read low
  normalized growth: 0.749 (active)
S. cerevisiae deletion strains, locus YMR223W, strain ubp8, active compounds read low
  normalized growth: 0.801 (active)
S. cerevisiae deletion strains, locus YMR231W, strain pep5, active compounds read low
  normalized growth: 0.999
S. cerevisiae deletion strains, locus YMR307W, strain GAS1, active compounds read low
  normalized growth: 0.563 (active)
S. cerevisiae deletion strains, locus YNL067W, strain RPL9B, active compounds read low
  normalized growth: 0.779 (active)
S. cerevisiae deletion strains, locus YNL071W, strain lat1, active compounds read low
  normalized growth: 0.64 (active)
S. cerevisiae deletion strains, locus YNL183C, strain NPR1, active compounds read low
  normalized growth: 0.813 (active)
S. cerevisiae deletion strains, locus YNL209W, strain ssb2, active compounds read low
  normalized growth: 0.972
S. cerevisiae deletion strains, locus YNL233W, strain BNI4, active compounds read low
  normalized growth: 0.858 (active)
S. cerevisiae deletion strains, locus YNL248C, strain rpa49, active compounds read low
  normalized growth: 0.84 (active)
S. cerevisiae deletion strains, locus YNL250W, strain rad50, active compounds read low
  normalized growth: 0.986
S. cerevisiae deletion strains, locus YNL271C, strain bni1, active compounds read low
  normalized growth: 0.952
S. cerevisiae deletion strains, locus YNL298W, strain CLA4, active compounds read low
  normalized growth: 0.831 (active)
S. cerevisiae deletion strains, locus YNL307C, strain MCK1, active compounds read low
  normalized growth: 0.322 (active)
S. cerevisiae deletion strains, locus YNL322C, strain KRE1 (second series), active compounds read low
  normalized growth: 0.927
S. cerevisiae deletion strains, locus YNR049C, strain mso1, active compounds read low
  normalized growth: 0.978
S. cerevisiae deletion strains, locus YNR052C, strain pop2, active compounds read low
  normalized growth: 0.77 (active)
S. cerevisiae deletion strains, locus YOL012C, strain htz1
  normalized growth: 1.21
S. cerevisiae deletion strains, locus YOL147C, strain pex11, active compounds read low
  normalized growth: 0.803 (active)
S. cerevisiae deletion strains, locus YOR001W, strain rrp6, active compounds read low
  normalized growth: 0.876 (active)
S. cerevisiae deletion strains, locus YOR061W, strain CKA2, active compounds read low
  normalized growth: 0.962
S. cerevisiae deletion strains, locus YOR069W, strain VPS5, active compounds read low
  normalized growth: 0.97
S. cerevisiae deletion strains, locus YOR070C, strain gyp1, active compounds read low
  normalized growth: 0.95
S. cerevisiae deletion strains, locus YOR080W, strain dia2, active compounds read low
  normalized growth: 0.969
S. cerevisiae deletion strains, locus YOR083W, strain WHI5, active compounds read low
  normalized growth: 0.908
S. cerevisiae deletion strains, locus YOR106W, strain vam3, active compounds read low
  normalized growth: 0.837 (active)
S. cerevisiae deletion strains, locus YOR136W, strain idh2, active compounds read low
  normalized growth: 0.928
S. cerevisiae deletion strains, locus YOR144C, strain elg1, active compounds read low
  normalized growth: 0.861 (active)
S. cerevisiae deletion strains, locus YOR184W, strain ser1, active compounds read low
  normalized growth: 0.685 (active)
S. cerevisiae deletion strains, locus YOR231W, strain MKK1, active compounds read low
  normalized growth: 0.801 (active)
S. cerevisiae deletion strains, locus YOR265W, strain rbl2, active compounds read low
  normalized growth: 0.957
S. cerevisiae deletion strains, locus YOR270C, strain vph1, active compounds read low
  normalized growth: 0.73 (active)
S. cerevisiae deletion strains, locus YOR290C, strain snf2, active compounds read low
  normalized growth: 0.819 (active)
S. cerevisiae deletion strains, locus YOR316C, strain cot1, active compounds read low
  normalized growth: 0.956
S. cerevisiae deletion strains, locus YPL051W, strain arl3, active compounds read low
  normalized growth: 0.705 (active)
S. cerevisiae deletion strains, locus YPL078C, strain atp4, active compounds read low
  normalized growth: 0.891 (active)
S. cerevisiae deletion strains, locus YPL106C, strain sse1, active compounds read low
  normalized growth: 1.05
S. cerevisiae deletion strains, locus YPL240C, strain hsp82, active compounds read low
  normalized growth: 0.924 (active)
S. cerevisiae deletion strains, locus YPL241C, strain CIN2, active compounds read low
  normalized growth: 0.953
S. cerevisiae deletion strains, locus YPL256C, strain CLN2, active compounds read low
  normalized growth: 0.782 (active)
S. cerevisiae deletion strains, locus YPR119W, strain clb2, active compounds read low
  normalized growth: 0.956
S. cerevisiae deletion strains, locus YPR141C, strain kar3, active compounds read low
  normalized growth: 0.963
S. cerevisiae deletion strains, locus YPR163C, strain tif3, active compounds read low
  normalized growth: 0.906 (active)
S. cerevisiae deletion strains, locus YPR167C, strain met16, active compounds read low
  normalized growth: 0.868 (active)
S. cerevisiae deletion strains, strain wtn01, active compounds read low
  normalized growth: 0.768 (active)
S. cerevisiae strains, strain wild type, active compounds read low
  normalized growth: 0.926
